{"source": "the supplement of paper PMC11732987", "about": "“Enantioselective OTUD7B fragment discovery through chemoproteomics screening and high-throughput optimisation” (Communications Chemistry, 2025)", "test_in_all_cases": "log2 ratio of Biotin-Ahx-Ub-VS probe labelling (fragment/DMSO); higher = less target engagement (more negative = stronger competition), active = hit call of the paper (q ≤ 0.05, log2 ratio ≤ -1)", "conditions_in_all_cases": "compound concentration: 200 uM; treatment time: 3 h", "key": {"OTUD6B": {"target": "T1, OTUD6B (UniProt Q8N6M0)", "T1 sequence (whole entry)": "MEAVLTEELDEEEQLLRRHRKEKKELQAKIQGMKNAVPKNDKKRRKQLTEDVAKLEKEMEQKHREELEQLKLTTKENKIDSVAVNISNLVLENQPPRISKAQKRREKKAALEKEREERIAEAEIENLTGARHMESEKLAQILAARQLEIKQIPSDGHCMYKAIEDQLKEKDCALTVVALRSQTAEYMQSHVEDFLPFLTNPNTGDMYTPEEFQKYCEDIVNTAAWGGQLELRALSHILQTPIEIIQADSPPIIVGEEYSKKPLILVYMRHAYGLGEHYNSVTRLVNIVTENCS", "procedure,_shortened": "(§1)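 Using Biotin-Ahx-Ub-VS at 0.5 µM final for 1 h, DUBs were labelled in HEK293T lysate (495 µg per sample) that had first been treated in triplicate with fragment at 200 µM or vehicle for 3 h. NeutrAvidin enrichment, LysC and trypsin digestion and diaPASEF LC-MS/MS followed. Spectronaut label-free quantities were global-median-normalised. Values are average log2 fragment/vehicle ratios by unpaired t-test, using proteins with ≥2 unique peptides.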"}, "OTUD7B": {"target": "T2, OTUD7B (UniProt Q6GQQ9)", "T2 sequence (whole entry)": "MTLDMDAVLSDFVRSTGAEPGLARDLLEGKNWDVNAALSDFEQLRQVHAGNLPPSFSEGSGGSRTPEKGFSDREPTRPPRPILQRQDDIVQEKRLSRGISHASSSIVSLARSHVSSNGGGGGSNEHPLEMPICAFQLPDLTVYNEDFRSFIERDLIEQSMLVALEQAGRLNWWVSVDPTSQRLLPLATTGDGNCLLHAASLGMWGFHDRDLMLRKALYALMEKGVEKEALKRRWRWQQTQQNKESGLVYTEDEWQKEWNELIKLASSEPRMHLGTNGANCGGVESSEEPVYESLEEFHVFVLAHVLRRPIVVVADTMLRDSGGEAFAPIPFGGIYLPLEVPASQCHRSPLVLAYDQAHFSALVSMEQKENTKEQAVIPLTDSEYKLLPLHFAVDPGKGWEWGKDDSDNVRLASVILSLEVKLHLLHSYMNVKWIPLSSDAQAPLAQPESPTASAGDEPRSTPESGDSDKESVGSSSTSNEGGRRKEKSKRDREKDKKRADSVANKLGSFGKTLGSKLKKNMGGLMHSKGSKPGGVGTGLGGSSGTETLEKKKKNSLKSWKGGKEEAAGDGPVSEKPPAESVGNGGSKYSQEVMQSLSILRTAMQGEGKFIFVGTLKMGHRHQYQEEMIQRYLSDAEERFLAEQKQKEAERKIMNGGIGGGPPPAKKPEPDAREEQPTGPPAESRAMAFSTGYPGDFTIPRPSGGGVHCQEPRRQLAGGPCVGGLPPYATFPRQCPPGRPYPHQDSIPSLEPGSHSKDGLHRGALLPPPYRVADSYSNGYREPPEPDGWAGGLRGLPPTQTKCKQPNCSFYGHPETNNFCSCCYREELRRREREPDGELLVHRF", "procedure,_shortened": "as §1"}, "PRPF8": {"target": "PRPF8 (UniProt Q6P2Q9)", "procedure,_shortened": "as §1"}, "PSMD7": {"target": "T3, PSMD7 (UniProt P51665)", "T3 sequence (whole entry)": "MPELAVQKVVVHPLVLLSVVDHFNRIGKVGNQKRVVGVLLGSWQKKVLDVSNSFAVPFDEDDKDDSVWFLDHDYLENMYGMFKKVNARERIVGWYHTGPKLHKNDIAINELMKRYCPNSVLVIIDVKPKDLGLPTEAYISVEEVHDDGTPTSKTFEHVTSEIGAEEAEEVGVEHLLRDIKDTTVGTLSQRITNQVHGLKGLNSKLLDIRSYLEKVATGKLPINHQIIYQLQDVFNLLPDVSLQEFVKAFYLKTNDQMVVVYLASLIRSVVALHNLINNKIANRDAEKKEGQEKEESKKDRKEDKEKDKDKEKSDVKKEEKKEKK", "procedure,_shortened": "as §1"}, "UCHL1": {"target": "UCHL1 (UniProt P09936)", "sequence (P09936 whole entry, looked up)": "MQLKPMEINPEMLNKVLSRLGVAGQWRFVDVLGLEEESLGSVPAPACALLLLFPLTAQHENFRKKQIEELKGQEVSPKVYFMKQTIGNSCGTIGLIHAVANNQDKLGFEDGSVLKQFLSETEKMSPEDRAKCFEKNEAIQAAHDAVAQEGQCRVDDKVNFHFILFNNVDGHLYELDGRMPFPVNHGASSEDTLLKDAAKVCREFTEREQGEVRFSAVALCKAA", "procedure,_shortened": "as §1"}, "UCHL3": {"target": "T4, UCHL3 (UniProt P15374)", "T4 sequence (whole entry)": "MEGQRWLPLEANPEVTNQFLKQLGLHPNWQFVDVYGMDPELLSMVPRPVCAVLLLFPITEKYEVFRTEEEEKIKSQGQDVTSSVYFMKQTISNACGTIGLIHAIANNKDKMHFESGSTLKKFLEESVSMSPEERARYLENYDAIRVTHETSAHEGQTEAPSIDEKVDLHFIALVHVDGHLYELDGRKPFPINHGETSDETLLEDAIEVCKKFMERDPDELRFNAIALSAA", "procedure,_shortened": "as §1"}, "UCHL5": {"target": "T5, UCHL5 (UniProt Q9Y5K5)", "T5 sequence (whole entry)": "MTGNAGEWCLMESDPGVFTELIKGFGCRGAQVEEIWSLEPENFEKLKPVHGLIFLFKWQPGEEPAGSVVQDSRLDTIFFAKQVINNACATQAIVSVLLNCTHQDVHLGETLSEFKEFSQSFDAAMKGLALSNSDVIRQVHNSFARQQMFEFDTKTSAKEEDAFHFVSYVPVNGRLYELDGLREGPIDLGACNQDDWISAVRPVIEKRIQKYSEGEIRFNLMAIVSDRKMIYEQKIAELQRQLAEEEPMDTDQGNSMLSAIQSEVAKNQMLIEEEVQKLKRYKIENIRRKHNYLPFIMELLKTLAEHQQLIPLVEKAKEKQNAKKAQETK", "procedure,_shortened": "as §1"}, "USP10": {"target": "USP10 (UniProt Q14694)", "sequence (Q14694 whole entry)": "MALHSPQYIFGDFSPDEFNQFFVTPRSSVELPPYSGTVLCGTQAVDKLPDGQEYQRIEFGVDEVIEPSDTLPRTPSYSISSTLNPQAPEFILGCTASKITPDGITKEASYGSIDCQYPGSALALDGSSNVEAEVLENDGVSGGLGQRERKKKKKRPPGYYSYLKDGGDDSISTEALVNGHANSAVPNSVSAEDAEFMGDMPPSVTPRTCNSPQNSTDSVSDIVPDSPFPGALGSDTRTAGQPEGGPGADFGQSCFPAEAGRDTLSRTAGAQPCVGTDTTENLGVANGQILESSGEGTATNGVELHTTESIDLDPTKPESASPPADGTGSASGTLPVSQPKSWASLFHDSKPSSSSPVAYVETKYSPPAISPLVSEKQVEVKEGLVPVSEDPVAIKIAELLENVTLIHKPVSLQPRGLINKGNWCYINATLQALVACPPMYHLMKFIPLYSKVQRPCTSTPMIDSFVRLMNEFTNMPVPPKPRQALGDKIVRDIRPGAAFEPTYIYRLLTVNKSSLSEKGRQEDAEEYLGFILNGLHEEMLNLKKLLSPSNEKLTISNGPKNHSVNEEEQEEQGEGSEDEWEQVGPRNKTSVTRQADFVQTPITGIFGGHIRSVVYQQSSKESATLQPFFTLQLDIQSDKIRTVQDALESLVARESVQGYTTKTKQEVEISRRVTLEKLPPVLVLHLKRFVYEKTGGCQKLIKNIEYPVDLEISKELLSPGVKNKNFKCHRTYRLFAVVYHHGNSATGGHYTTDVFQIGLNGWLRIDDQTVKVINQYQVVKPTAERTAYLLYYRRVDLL", "procedure,_shortened": "as §1"}, "USP15": {"target": "T6, USP15 (UniProt Q9Y4E8)", "T6 sequence (whole entry)": "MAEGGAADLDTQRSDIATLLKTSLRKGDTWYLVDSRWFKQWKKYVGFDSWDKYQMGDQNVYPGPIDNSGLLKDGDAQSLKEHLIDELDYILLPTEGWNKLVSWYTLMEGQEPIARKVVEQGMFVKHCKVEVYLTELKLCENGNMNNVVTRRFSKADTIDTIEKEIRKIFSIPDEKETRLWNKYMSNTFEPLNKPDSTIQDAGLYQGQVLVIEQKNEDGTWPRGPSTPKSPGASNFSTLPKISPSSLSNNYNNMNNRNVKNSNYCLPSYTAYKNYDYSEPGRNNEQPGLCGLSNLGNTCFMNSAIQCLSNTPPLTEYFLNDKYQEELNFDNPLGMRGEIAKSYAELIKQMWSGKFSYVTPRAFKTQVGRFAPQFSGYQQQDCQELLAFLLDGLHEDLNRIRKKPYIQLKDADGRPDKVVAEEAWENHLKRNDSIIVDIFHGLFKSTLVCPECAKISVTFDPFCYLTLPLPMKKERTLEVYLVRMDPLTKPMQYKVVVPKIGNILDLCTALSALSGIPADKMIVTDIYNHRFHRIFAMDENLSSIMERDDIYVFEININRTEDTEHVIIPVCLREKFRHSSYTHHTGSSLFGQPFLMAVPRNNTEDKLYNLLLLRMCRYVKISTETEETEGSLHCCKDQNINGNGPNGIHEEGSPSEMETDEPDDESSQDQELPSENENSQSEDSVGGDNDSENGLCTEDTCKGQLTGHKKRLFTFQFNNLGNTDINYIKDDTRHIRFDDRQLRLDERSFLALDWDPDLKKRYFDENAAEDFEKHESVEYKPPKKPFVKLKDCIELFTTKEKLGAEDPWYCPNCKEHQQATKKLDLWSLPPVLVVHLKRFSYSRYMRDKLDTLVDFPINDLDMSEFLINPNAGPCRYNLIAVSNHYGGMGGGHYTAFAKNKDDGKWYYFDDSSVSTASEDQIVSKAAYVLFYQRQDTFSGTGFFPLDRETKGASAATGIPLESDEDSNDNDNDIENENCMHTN", "procedure,_shortened": "as §1"}, "USP16": {"target": "USP16 (UniProt Q9Y5T5)", "sequence (Q9Y5T5 whole entry, looked up)": "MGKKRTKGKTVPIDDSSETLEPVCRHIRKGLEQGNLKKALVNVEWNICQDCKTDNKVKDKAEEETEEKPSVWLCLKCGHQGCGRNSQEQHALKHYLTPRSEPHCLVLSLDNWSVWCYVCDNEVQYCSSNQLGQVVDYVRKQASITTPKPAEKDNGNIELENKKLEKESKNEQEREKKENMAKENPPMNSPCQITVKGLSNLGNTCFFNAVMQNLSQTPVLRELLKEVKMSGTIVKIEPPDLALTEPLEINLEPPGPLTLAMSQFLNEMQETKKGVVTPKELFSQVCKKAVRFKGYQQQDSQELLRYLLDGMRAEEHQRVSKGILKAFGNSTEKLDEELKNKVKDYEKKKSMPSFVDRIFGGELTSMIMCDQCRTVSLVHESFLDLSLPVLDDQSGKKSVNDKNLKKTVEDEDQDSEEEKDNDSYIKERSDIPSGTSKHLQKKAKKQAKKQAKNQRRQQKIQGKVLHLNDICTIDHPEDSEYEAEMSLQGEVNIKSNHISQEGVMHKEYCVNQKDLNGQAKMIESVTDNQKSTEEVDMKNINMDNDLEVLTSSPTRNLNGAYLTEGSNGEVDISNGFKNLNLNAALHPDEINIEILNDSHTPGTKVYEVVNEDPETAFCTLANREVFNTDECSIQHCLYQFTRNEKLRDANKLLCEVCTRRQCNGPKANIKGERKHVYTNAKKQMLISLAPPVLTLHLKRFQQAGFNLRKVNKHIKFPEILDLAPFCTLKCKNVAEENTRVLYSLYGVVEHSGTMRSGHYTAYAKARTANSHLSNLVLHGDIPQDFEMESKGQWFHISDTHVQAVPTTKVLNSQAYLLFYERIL", "procedure,_shortened": "as §1"}}, "note": "A number with no mark means an inactive call.", "data": [{"smiles": "CCc1c[nH]c(CNC(=O)CCl)n1.Cl", "values": [{"measurement": "log2 ratio of Biotin-Ahx-Ub-VS probe labelling", "setting": "OTUD6B", "value": -0.246}, {"measurement": "log2 ratio of Biotin-Ahx-Ub-VS probe labelling", "setting": "OTUD7B", "value": -0.369}, {"measurement": "log2 ratio of Biotin-Ahx-Ub-VS probe labelling", "setting": "PRPF8", "value": 0.073}, {"measurement": "log2 ratio of Biotin-Ahx-Ub-VS probe labelling", "setting": "PSMD7", "value": -0.469}, {"measurement": "log2 ratio of Biotin-Ahx-Ub-VS probe labelling", "setting": "UCHL1", "value": "-1.33 (active)"}, {"measurement": "log2 ratio of Biotin-Ahx-Ub-VS probe labelling", "setting": "UCHL3", "value": 0.0893}, {"measurement": "log2 ratio of Biotin-Ahx-Ub-VS probe labelling", "setting": "UCHL5", "value": -0.335}, {"measurement": "log2 ratio of Biotin-Ahx-Ub-VS probe labelling", "setting": "USP10", "value": -0.218}, {"measurement": "log2 ratio of Biotin-Ahx-Ub-VS probe labelling", "setting": "USP15", "value": -0.538}, {"measurement": "log2 ratio of Biotin-Ahx-Ub-VS probe labelling", "setting": "USP16", "value": -0.0099}]}]}
